Experimental data from ChEMBL document CHEMBL1157539, “Thousands of chemical starting points for antimalarial lead identification” (Nature, 2010).

Tested on: HepG2
Assay: GSK_TCMDC: Percent inhibition of human HepG2 cell line. Test compounds present at 10uM.
Format: functional

Row | SMILES | Inhibition [%]
1 | CC(=O)O.CCC[C@@H]([C@@H](CC1CCCCC1)C(=O)N[C@H](C(=O)Nc1nccc(N)n1)C(C)(C)C)N(O)C=O | 25
2 | CC1(C)N=C(N)N=C(N)N1c1ccc(Oc2ccccc2)cc1.Cl | 13
3 | COc1ccc2ncc(F)c([C@H](O)CN3CCC(NCc4ccc5c(c4)NC(=O)CS5)CC3)c2c1.Cl | 7
4 | Cl.FC(F)(F)c1ccccc1OCc1cc(-c2ccncc2)c(COc2ccccc2C(F)(F)F)cc1C1=CCNCC1 | 31
5 | Cn1nc(-c2ccc(NC(=O)Nc3cc(C(F)(F)F)ccc3F)cc2)c2cnc(NCCCCN3CCCC3)nc21.O=C(O)C(F)(F)F | 88
6 | Cc1cc(=NN=Cc2ccccc2)c2cc(F)ccc2[nH]1 | 11
7 | O=S(=O)(Nc1ccc(CCN2CCC(N3CCCCC3)CC2)cc1)c1ccc2ccccc2c1 | 44
